Measurements taken from PubChem BioAssay (NCATS).
Inconclusive results are not listed. Calls of active or inactive are those of the source. The call rests on the fitted dose curve; in most records, active means well fitted cell-killing curve with a large enough effect in the repeat runs; inconclusive means weak or mixed curves, or effect the other way; inactive means flat fitted curve, though single readings scatter.
On the % scale 0 is the no-effect control and ±100 the full control effect.

Assay: qHTS assay for small molecule antagonists of the retinoid-related orphan receptor gamma (ROR-gamma) signaling pathway - cell viability counter screen (AID 720652);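 further: compound exposure lasted 16 hr before ATP read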
Conditions: RORgamma reporter cell line viability counter screen; series mostly up to 92.2 µM; activity change, negative = cytotoxicity: at the top concentration
Source text: National Center for Advancing Translational Sciences [NCATS]
NIH Chemical Genomics Center [NCGC]
National Institutes of Environmental Health Sciences [NIEHS]
National Toxicology Program [NTP]
Nuclear steroid hormone receptors are involved in many biological processes including inflammatory responses, cell proliferation, and apoptosis. Environmental factors or compounds disrupting these nuclear receptor pathways and gene expression may promote susceptibility to immunotoxicants and autoimmune diseases. One important group of these expression factors are the retinoid-related orphan receptors. To assess compounds that may interfere with the retinoid-related orphan receptor gamma (ROR-gamma) transcription factor, a cell-based luciferase assay was used.
The CHO cell-based assay utilizes a TET-inducible ROR expression factor and ROR response element-LUC reporter gene. Reporter activity was induced using doxycycline and measured after 16hr incubation. Luminescence was read using Viewlux (PerkinElmer), where a decrease in reporter activity would show a decrease in luminescence. The cytotoxicity of the compounds against ROR response-Luc reporter gene cell line was quantified by measuring the intracellular ATP content.
1,000 cells in 4 uL/well were dispensed into white wall/solid bottom 1536-well plates using a Multidrop Combi (Thermo Scientific) dispenser. Following incubation at 37 C and 5% CO2 for 5 hr, 23 nL compound or DMSO vehicle were transferred by a pin tool, then the plates were treated with 1 ul doxycycline to induce reporter gene activity. After 16 hr incubation at 37 C and 5% CO2, 5 uL/well of CellTiter-Glo reagent (Promega) was then added to each plate using a Flying Reagent Dispenser and incubated at room temperature for 30 min. The luminescence intensity was quantified on a ViewLux plate reader (PerkinElmer).
With `CC(C)C(C)(C)C(C)(C)C(C)(C)S` the “activity change, negative = cytotoxicity” value was -3.55% (inactive). With `Nc1c2ccccc2nc2ccccc12` the “activity change, negative = cytotoxicity” value was 0.688% (inactive). In the case of `O=C(Oc1ccccc1)c1ccccc1O`, the “activity change, negative = cytotoxicity” value is reported as 1.54% (inactive). In the case of `O=C(NO)c1ccccc1`, the “activity change, negative = cytotoxicity” value is reported as -7.04% (inactive). For `C1=CC2C3C=CC(C3)C2C1` (configuration not stated), the “activity change, negative = cytotoxicity” value was 13.9% (inactive). With `Cc1cc(C(C)(C)C)c(O)c(C(C)(C)C)c1` the “activity change, negative = cytotoxicity” value was 2.51% (inactive). With `c1ccc2occc2c1` the “activity change, negative = cytotoxicity” value was -8.32% (inactive). With `CCCCC(CC)COC(=O)c1ccccc1C(=O)O` (configuration not stated) the “activity change, negative = cytotoxicity” value was -8.73% (inactive). For `Nc1cccc2c(N)cccc12`, the “activity change, negative = cytotoxicity” value was -1.11% (inactive). For `CC(C)(c1ccc(O)cc1)c1ccc(O)cc1`, the outcome was “inactive”. In the case of `CC(=O)OC/C=C(C)/C=C/C=C(C)/C=C/C1=C(C)CCCC1(C)C`, the “activity change, negative = cytotoxicity” value is reported as -13.5% (inactive). With `Oc1ccccc1` the “activity change, negative = cytotoxicity” value was 3.44% (inactive). With `Cc1ccc(O)cc1` the “activity change, negative = cytotoxicity” value was -9.64% (inactive). For `OCc1c[nH]c2ccccc12`, the “activity change, negative = cytotoxicity” value was 5.36% (inactive). With `O=C(c1ccccc1)c1ccccc1` the “activity change, negative = cytotoxicity” value was 8.77% (inactive). With `COc1cc(C=O)ccc1O` the “activity change, negative = cytotoxicity” value was -0.659% (inactive). For `Brc1ccccc1-c1ccccc1`, the “activity change, negative = cytotoxicity” value was 11.2% (inactive).
